# Reference: PubChem BioAssay AID463173 (ICCB-Longwood Screening Facility, Harvard Medical School, 2010)
# The campaign covered roughly 52,000 compounds. About 4,300 (8.3%) were called active. Only a selection was taken, and actives are over-represented in it overall. Unmarked numbers belong to inactive results. Cut-off read from the data, not from the text of the source: active = survival mostly below about 52% (no sharp cut-off); inactive = mostly above about 56%.
# Test system: DeltatarO mutant
# Experiment: S. aureus survival, RN4220 and DeltatarO strains – OD600, teichoic acid synthesis inhibitors, primary screen (AID 463173)
# Settings: S. aureus RN4220 wild type/DeltatarO growth, OD600, 18 h, stronger effect = lower value, screened at 18.75 µg/mL (by protocol)
row,Compound,survival
1,CC(C)(C)NC(=O)CN1CCC(n2nnc3cc(F)ccc32)CC1,93%
2,CCOc1ccc(CCNC(=O)c2cc3c(=O)oc4ccc(C)cc4c3s2)cc1OCC,67%
3,CCC1CN(C(=O)N2CCC(C(=O)NCCCc3ccccc3)CC2)c2ccccc2O1 (stereo not drawn),69%
4,Cc1ccc(-n2c(SCC(=O)c3ccccc3)nc3c([nH]c4ccccc43)c2=O)cc1,-5% (active)
5,Cc1ccccc1NC(=O)Nc1cccs1,94%
6,COc1cc2c(=O)n(CCC(=O)NCC3CCCO3)c(=O)n(CC(=O)Nc3ccc(C)cc3)c2cc1OC (stereo not drawn),92%
7,COc1ccccc1NC(=O)Cn1c(SCC(=O)N(C)c2ccccc2)nc2ccccc21,119%
8,CC(=O)N1CCc2cc(S(=O)(=O)NC(Cc3ccccc3)C(=O)NCc3ccccc3)ccc21 (stereo not drawn),79%
9,CCSc1nc2c([nH]c3ccccc32)c(=O)n1CC,68%
10,O=C(NCc1cccn1Cc1ccccc1)Nc1cccc(C(F)(F)F)c1,54%
11,O=C(NCC12CC3CC(CC(C3)C1)C2)c1cc2nc(-c3ccccc3)cc(C(F)(F)F)n2n1,-4% (active)
12,CC1=C(C(=O)Nc2ccc(C)cc2C)C(c2ccccc2)n2ncc(C(=O)Nc3ccccc3)c2N1 (stereo not drawn),58%
13,CN(C)c1ccc(CNC(=O)c2ccc3nc(CCc4ccccc4)oc3c2)cc1,93%
14,COc1ccc(OCC(=O)NC2CC(=O)N(c3cccc(OC)c3)C2)cc1 (stereo not drawn),0% (active)
15,Cc1cccc(NC(=O)c2oc3ccc(S(=O)(=O)N4CCCCC4)cc3c2C)c1C,71%
16,O=C(/C=C/c1ccccc1)N1CCCC1=O,94%
17,Cc1ccc(C)c(NC(=O)CC2NCCNC2=O)c1 (stereo not drawn),79%
18,Cc1ccc(CNC(=O)Cn2c(=O)n(-c3ccc(C)c(F)c3)c(=O)c3sc4ccccc4c32)cc1,75%
19,CNC(=O)c1c(NC(=O)/C=C/c2ccccc2)sc2c1CCC2,87%
20,Cc1ccc(-c2nnc(Nc3ccc(O)cc3)c3ccccc23)cc1S(=O)(=O)NCC1CCCO1 (stereo not drawn),93%
21,CCN(CC)c1ccc(-n2nc3cc(C)c(NC(C)=O)cc3n2)cc1,92%
22,Cc1cc(N2CCCCC2)nc2ccc(NC(=O)/C=C/c3ccccc3OC(C)C)cc12,73%
23,COCCOC(=O)Cn1nnc2sc(-c3ccccc3)cc2c1=O,65%
24,O=S(=O)(NCCc1nnc2ccc(SCc3cccc(Cl)c3)nn12)c1ccccc1,58%
25,COc1cc(C(=O)Nc2cc(C)ccc2OCc2cc(=O)n3cc(C)sc3n2)cc(OC)c1OC,89%

row,Compound,survival
1,CCc1ccc(CNC(=O)CSc2c3c(nc4ccc(Cl)cc24)CCCC3)cc1,63%
2,COC(=O)c1ccccc1NC(=O)c1cc2cc(C)ccc2n1C,99%
3,CCn1cc(C(=O)OCC(=O)Nc2cc(C)cc(C)c2)c(=O)c2ccc(C)nc21,64%
4,COC(=O)c1ccc(NC(=O)c2cccc3c2C(=O)N(C2CCCCC2)C3)cc1,80%
5,COc1ccc(S(=O)(=O)Nc2cc(-c3cn4cccc(C)c4n3)ccc2C)cc1C,53% (active)
6,O=CN(Cc1ccco1)C1(C(=O)NC2CCCCC2)CCCCC1,76%
7,Cc1ccc(C)c(NC(=O)Cn2cnc3c(oc4ccccc43)c2=O)c1,82%
8,CCC(C)NC(=O)c1cccc(NC(=O)c2nsc3ccccc23)c1 (stereo not drawn),74%
9,Cc1ccc(NCc2nc3ccccc3n2CCOc2ccccc2C)cc1,3% (active)
10,O=C(NCc1ccc(Cl)cc1)c1ccc2oc(=O)n(Cc3ccccc3)c2c1,109%
11,CCn1ccc2cc(S(=O)(=O)N3CCCN(C(=O)Nc4ccc(C)cc4)CC3)ccc21,73%
12,O=C(CN1CCN(C2CCCCC2)C(=O)C1=O)Nc1ccc(Cl)cc1,86%
13,Cc1cccc(-c2nc3c(cnn3-c3ccccc3)c(=O)n2-c2ccc(Cl)cc2)c1,56%
14,Cc1csc2nc(COC(=O)c3ccccc3NC(=O)c3cccc(Br)c3)cc(=O)n12,87%
15,O=C(NCc1cccs1)c1ccc(Cn2c(SCc3ccccc3)nc3cccnc32)cc1,71%
16,CCCC1(C(=O)OCC)NC(c2ccccc2F)C2C(=O)N(c3ccccc3)C(=O)C21 (stereo not drawn),88%
17,O=C(CSc1nc2c(c(=O)[nH]1)CN(Cc1ccc3c(c1)OCO3)CC2)Nc1cccc(Cl)c1,76%
18,CCOC(=O)c1c(C)[nH]c(CCC(=O)NCc2ccc(OC)c(OC)c2)c1C,81%
19,CCCC(c1nnnn1CC1CCCO1)N(Cc1cccs1)Cc1cc2ccc(C)c(C)c2[nH]c1=O (stereo not drawn),71%
20,COc1ccc(N(Cc2nnc3n2CCCCC3)C(=O)Nc2ccc(Cl)cc2)cc1Cl,85%
21,Cc1ccc2[nH]c3c(=O)n(CC(=O)NC(C)C)ncc3c2c1,6% (active)
22,N#C/C(=C\c1ccc(-c2ccccc2)o1)C(=O)Nc1ccccc1,90%
23,COc1ccccc1NC(=O)Cn1nc2c3cc(F)ccc3n(Cc3cccc(C)c3)cc-2c1=O,-2% (active)
24,CCN(CC)CCNC(=O)c1cc(-c2ccc(Br)s2)nc2ccccc12,28% (active)
25,CCOC(=O)c1ccc(N2C(=O)c3n[nH]c(-c4ccco4)c3C2c2ccc(O)c(OCC)c2)cc1 (stereo not drawn),69%

row,Compound,survival
1,Cc1ccccc1NS(=O)(=O)c1nnc(NC(=O)c2ccc(Cl)cc2)s1,41% (active)
2,Cc1nnc(NC(=O)CSCc2cc(=O)c3ccc(C)c(C)c3[nH]2)s1,73%
3,CCc1ccccc1NC(=O)N1CCN(C(=O)c2nsc3ccccc23)CC1,17% (active)
4,Fc1ccc(Nc2c(-c3c[nH]c4ccccc34)nc3ccccn23)cc1,70%
5,CCOc1ccccc1CN(CCc1ccc2c(c1)OCO2)Cc1cccc(OC)c1OC,34% (active)
6,Nc1c(C(=O)Nc2ccc(Cl)cc2F)sc2nc(-c3cccs3)ccc12,58%
7,CC(C)(C)c1ccc(C(=O)N2CCCC(c3nc4c(nnn4Cc4cccc(F)c4)c(=O)[nH]3)C2)cc1 (stereo not drawn),7% (active)
8,CCOC(=O)c1ccc(NC(=O)CC2Sc3ccc(C(F)(F)F)cc3NC2=O)cc1 (stereo not drawn),78%
9,Cc1ccc(-c2csc(-c3nc(-c4ccc(Br)s4)cs3)n2)cc1,82%
10,COc1ccc(OCC(=O)Nc2ccc(N3CCN(S(C)(=O)=O)CC3)cc2)cc1,97%
11,COc1cccc(-n2c(SCC(=O)Nc3cccc(Cl)c3)nc3c(oc4ccccc43)c2=O)c1,85%
12,Cc1ccc2nc(/C(C#N)=C/c3ccc(-c4ccc(F)cc4F)o3)[nH]c2c1,11% (active)
13,O=C(NCCc1ccccc1)C1CCC(CNS(=O)(=O)c2ccccc2)CC1 (stereo not drawn),91%
14,Cc1ccc(N2C(=O)CCSC23C(=O)N(Cc2ccccc2)c2ccccc23)cc1 (stereo not drawn),89%
15,C=CCn1c(C)c(C=C(C#N)C#N)c2ccccc21,99%
16,CCCN1C2CCCC1CC(NC(=O)NC1CCCCC1)C2 (stereo not drawn),59%
17,Cc1ccc(NC(=O)c2cnc(SCC(=O)Nc3cc(C)on3)n(C)c2=O)cc1,88%
18,O=C(CSc1nnc(-c2ccco2)o1)NC(c1ccccc1)c1ccccc1,61% (active)
19,Cc1cccc(N2CCN(c3nc4ccc(C(=O)c5ccccc5)cc4n4cnnc34)CC2C)c1 (stereo not drawn),76%
20,CCn1c(CNc2ccc(C)cc2)nnc1SCc1ccccc1,115%
21,Cc1ccc(NC(=O)CCCn2c(=O)c3cccn3c3ccccc32)c(C)c1,49%
22,CCOc1ccc(C2C(C(=O)Nc3ccccc3)=C(C)Nc3nc(SCc4cc(C)ccc4C)nn32)cc1 (stereo not drawn),123%
23,COc1cccc(Cn2c(=O)cc(C)c3c(C)nn(C)c32)c1,89%
24,O=C(COCc1cc(-c2cccs2)on1)Nc1cccc(O)c1,0% (active)
25,O=S(=O)(c1ccc(-c2cnc(C3CC3)o2)cc1)N1CCN(c2ccccc2F)CC1,87%

row,Compound,survival
1,COc1ccc(CC(=O)NCCc2csc(-c3ccc(C(F)(F)F)cc3)n2)cc1,-5% (active)
2,CC(=O)Nc1n[nH]c(-c2ccc(C)cc2)c1C,94%
3,CCN(CC)C(=O)C1CCN(Cc2cccc(OC)c2OC)CC1,99%
4,COc1ccc(-c2cc(C(=O)Nc3c(C)n(C)n(-c4ccccc4)c3=O)no2)cc1,46% (active)
5,COc1ccc(Cl)cc1NC(=O)CCn1c(=O)oc2ccccc21,40% (active)
6,COc1ccccc1CNC(=O)C1CCN(S(=O)(=O)c2cn(C)cn2)CC1,0% (active)
7,CCc1ccccc1N1C(=O)N(CC(=O)c2ccc(Cl)cc2)c2ccccc2S1(=O)=O,82%
8,CCOC(=O)c1cc2occc2n1C(C)C(=O)OCC (stereo not drawn),80%
9,COc1ccc(Nc2c(-c3ccc(C)o3)nc3cc(C)ccn23)cc1,75%
10,Cc1cc(C)cc(NC(c2nnc(-c3cccc(F)c3)o2)c2ccc(F)cc2Cl)c1 (stereo not drawn),48%
11,Cc1nnc(SCC#N)n1C,92%
12,O=C(Cc1ccc(-c2ccccc2)cc1)NCCS(=O)(=O)N1CCN(c2ccccc2)CC1,122%
13,COc1ccc(N(CC(=O)N2CCc3ccccc3C2)S(=O)(=O)c2ccccc2)cc1,58%
14,Cc1ccccc1NC(=O)C(C)Sc1nnc(-c2ccccc2C)o1 (stereo not drawn),74%
15,COc1ccc(CC2C(=O)Nc3ccc(Br)cc32)cc1OC (stereo not drawn),82%
16,COc1ccc(C)cc1NC(=O)C1CCN(S(=O)(=O)c2ccc3[nH]c4c(c3c2)CCCCC4)CC1,94%
17,CCCNC(=O)c1ccc2nc(CCc3ccccc3)oc2c1,78%
18,COc1ccc(N2CCN(C(=O)c3ccc4c(c3)N(Cc3cccc(Cl)c3)C(=O)c3ccccc3S4(=O)=O)CC2)cc1,83%
19,CC1=C(C)NC(=S)SC1,101%
20,Cc1ccc(C)c(N2CCN(C(=O)CCS(=O)(=O)c3ccc4c(c3)CC(=O)N4C)CC2)c1,89%
21,CC12CN3CC(C)(CN(C1)C3(C)CSc1c[nH]c3ccccc13)C2=O (stereo not drawn),76%
22,COc1ccccc1CNC(=O)CCc1c(C)nc2c(c(C)nn2-c2ccc(C)c(C)c2)c1C,69%
23,Cc1ccc(SCC(=O)Nc2ccc(O)c(-c3nc4cc(C)ccc4o3)c2)cc1,64%
